Assay outcomes as filed in PubChem.
Shown are actives, neighbours in structure and some others; about 19% of the full set was active somewhere.
HT1080 IDH1KD tx = kills HT-1080 cells with IDH1 knockdown; HT-1080 IDH1 knockdown viability, ATP luminescence, 48 h; Potency, µM (series often up to 46.1 µM), for inactives: at the highest dose activity, negative = toxicity, hits mostly cytotoxic; 360,000 tested, 2% active; AID 686971;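 further: potency means the concentration at half of the fitted maximal effect; 0% = DMSO wells and -100% = cell-free medium wells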
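Cytotoxicity counter-line: IDH1KD HT-1080, 48 h, CellTiter-Glo. Curves classed by r2, magnitude and activity.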
DT40 TDP1 CPT = growth inhibition of DT40 Tdp1-/-;hTDP1 cells with camptothecin (screen for TDP1 inhibitors); Potency, µM (series often up to 46.2 µM), inactives show top-dose activity change, negative = growth inhibition, hits mostly inhibitors; chicken DT40 Tdp1-/-;hTDP1 cells + 20 nM CPT, ATP luminescence, 48 h; 420,000 tested, 12% active; further: potency means the concentration at half of the fitted maximal effect; nearly all actives have a fitted effect of over 55% in size
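Chicken DT40 Tdp1-/- cells complemented with human TDP1, 400 cells/well, exposed to compounds plus 20 nM camptothecin for at least 48 h at 37 C; viability read as ATP content by CellTiter-Glo luminescence.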
IL-1B inflam inh = inflammasome signaling inhibition, IL-1 beta readout; THP-1 LPS/ATP IL-1B secretion, AlphaLISA, 16 h; hits give low values; AID 743279; activity change, % at 57.5 µM; 360,000 tested, 4.7% active; in the data active means activity change below about -50%; inconclusive means mostly about -30% to -49%
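THP-1 cells pretreated 1 hr with compounds (up to 57.5 uM final), then stimulated with LPS (250 ng/mL final) plus ATP (1.25 mM final); secreted IL-1B measured by AlphaLISA after 16 hr, decreased signal indicating inhibition.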
HT1080-NT tox = kills 2HG-producing HT-1080-NT fibrosarcoma cells. HT-1080-NT fibrosarcoma viability, CellTiter-Glo ATP luminescence, 48 h. Potency, µM (doses to about 46.1 µM), inactives show at the highest dose activity, negative = less viability, hits mostly cytotoxic. 360,000 tested, 1.6% active;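 further: NT is the 2HG producing partner of a matched IDH1 knockdown line; potency means the concentration at half of the fitted maximal effect; 0% = DMSO-treated cells and -100% = media-only wells without cells; nearly all actives have a fitted effect of over 55% in size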
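Viability of the 2HG-overproducing fibrosarcoma line after 48 hours of compound exposure at 37 degrees C was determined by luminescence with CellTiter-Glo, and concentration-effect curves were then fitted and categorized.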
DT40 TDP1 no CPT = qHTS for Inhibitors of human tyrosyl-DNA phosphodiesterase 1 (TDP1): qHTS in cells in absence of CPT | Potency, µM (series often up to 46.2 µM), for inactives: at the top dose activity change, negative = growth inhibition, most hits filed as inhibitors | AID 686978, 2013 | 420,000 tested, 15% active | DT40 Tdp1-/- hTDP1 cells, no CPT, ATP luminescence, 48 h; further: potency means the concentration at half of the fitted maximal effect; nearly all actives have a fitted effect of over 55% in size
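No-CPT arm: Tdp1-/-;hTDP1 DT40 cells (400/well) plus compounds, incubated ≥48 hr at 37 °C. Readout CellTiter-Glo luminescence.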
Active calls of the source: *; ? = inconclusive; / = no result shown. Unless noted, the call rests on the fitted dose curve; in most records, active means well fitted curve in the direction sought with a large enough effect; inconclusive means small, poorly fitted or top-dose-only effect, or another doubt; inactive means no such curve, though single readings can be large; an effect the other way counts as inactive or inconclusive. Unless noted, on the % scale 0 is the no-effect control and ±100 the full control effect.

SMILES | HT1080 IDH1KD tx | DT40 TDP1 CPT | IL-1B inflam inh | HT1080-NT tox | DT40 TDP1 no CPT
Cc1cc(C)cc(NC(=O)C2CCN(C(=O)c3cccs3)CC2)c1 | 2.5% | ? | -0.4 | 7.1% | -6.6%
O=C(Nc1nc(-c2ccc(S(=O)(=O)N3CCCCCC3)cc2)cs1)c1cccs1 | -19.5% | ? | 9.8 | -15.1% | 20.6µM*
CC(=O)Nc1ccc(NC(=O)CN(C)CC(=O)Nc2ccccc2Br)cc1 | -9.9% | -1.2% | 91.9 | -3.1% | -7.4%
FC(F)(F)C(F)(F)C(F)(F)c1nc2ccccc2[nH]1 | / | -24.0% | / | / | -4.9%
COc1ccc(O)c(-c2cc(-c3ccccc3Cl)[nH]n2)c1 | -13.4% | ? | 26.6 | -9.9% | -29.8%
COc1ccc(COc2ncnc3ccc(Br)cc23)cc1F | -24.2% | -4.7% | -65.0* | -18.0% | -29.2%
CC(=O)Nc1ccc(S(=O)(=O)N(Cc2ccco2)Cc2cc3ccccc3[nH]c2=O)cc1 | -8.6% | ? | 0.0 | -27.8% | ?
CCN1CCCc2cc(CN(CCN3CCOCC3)C(=S)Nc3ccccc3OC)ccc21 | -0.1% | ? | -3.3 | -4.2% | 16.4µM*
O=C(c1nc2ccccn2c1CN1CCC(Cc2ccccc2)CC1)N1CCCC1 | 2.9% | ? | -6.2 | -4.1% | 23.1µM*
COc1cccc(/C(C)=N/NC(=O)c2ccc(N(C)C)cc2)c1 | -0.4% | -4.4% | -16.2 | -1.0% | ?
CCOC(=O)Cc1csc(/N=C/c2c(O)n(-c3ccc(C)c(C)c3)c(=O)c3ccccc23)n1 | 21.5% | 20.6µM* | -6.9 | 6.5% | ?
COc1ccccc1C(CNc1nc(C(F)(F)F)nc2ccccc12)N(C)C (stereo unspecified) | -5.4% | ? | -15.2 | -10.7% | 20.6µM*
CCCCn1nc2cc(C(=O)NCCc3cccs3)ccc2c1OCC | -2.1% | -3.6% | -6.9 | 2.5% | ?
O=C(c1cc(-c2ccc(Cl)cc2)nc2ccccc12)N1CCC1 | -13.2% | 18.4µM* | -7.0 | -6.2% | 16.4µM*
COc1ccccc1N(C)c1cc2c(c3c1ccn3C)C1CCC2O1 (stereo unspecified) | ? | 23.1µM* | 0.0 | 23.1µM* | ?
COc1cccc(-n2c(=O)[nH]cc(C(=O)Nc3ccc4c(c3)OCCO4)c2=O)c1 | -1.5% | 4.11µM* | 22.9 | 0.9% | -20.2%
C#CCNC(=O)C[C@@H]1C[C@@]2(C(=O)OC)CCCCC=C2N(CCC2=CCCCC2)C1=O | -0.9% | ? | 0.0 | 5.8% | 18.4µM*
COc1cccc(-c2cnc3c(NC=O)cc(-c4cc(C)c(O)c(C)c4)cn23)c1 | ? | 3.66µM* | 25.2 | ? | 4.61µM*
COc1cc2ccccc2cc1C(=O)Nc1ccc(Cc2ccncc2)cc1 | ? | 18.4µM* | -71.5* | -29.6% | 25.9µM*
COc1ccc(NC(=O)Nc2nc(C(N)Cc3ccc(C(F)(F)F)cc3)cs2)cc1 (stereo unspecified) | ? | ? | ? | ? | 16.4µM*
COc1cc2c(c(OC)c1OC)C(=O)CO2 | -0.1% | -0.6% | 23.5 | -1.5% | 3.8%
CCOc1ccc(NC(=O)c2sc3nc4n(c(=O)c3c2C)CCCC4)cc1 | / | 20.6µM* | / | / | 13µM*
CCCCOc1ccc(S(=O)(=O)Nc2ccc(-c3ccc(N4CCCCC4)nn3)cc2)cc1 | / | 14.6µM* | / | / | 20.6µM*
O=C(CN(Cc1ccc(F)cc1)C(=O)CCC(=O)Nc1nccs1)NCc1ccccc1 | -11.9% | 4.5% | 12.3 | 0.3% | -19.3%
